Assay results from PubChem BioAssay (NCATS).
Results filed as inconclusive are left out. The source made the active and inactive calls. The call rests on the fitted dose curve; in most records, active means well fitted curve in the direction sought with a large enough effect; inconclusive means small, poorly fitted or top-dose-only effect, or another doubt; inactive means no such curve, though single readings can be large; an effect the other way counts as inactive or inconclusive.

Assays:
[1] = Quantitative High-Throughput drug screen in 47 multiple myeloma cell lines against the NCATS MIPE library collection: KHM11_PLB cell viability assay (AID 1918962); further: nearly all actives have a fitted effect of over 35% in size
Procedure, shortened: (§1)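 qHTS of the MIPE 4.0 collection: 500 myeloma cells/well, 48 h drug exposure at 37C in 5% CO2, then CellTiter-Glo for 5 min at room temperature before luminescence reading.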

[2] = Quantitative High-Throughput drug screen in 47 multiple myeloma cell lines against the NCATS MIPE library collection: JIM3_ECACC cell viability assay (AID 1918963; further: nearly all actives have a fitted effect of over 35% in size)
Procedure, shortened: as §1

[3] = Quantitative High-Throughput drug screen in 47 multiple myeloma cell lines against the NCATS MIPE library collection: JIM1_ECACC cell viability assay (AID 1918964)
Procedure, shortened: (§2)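 Relative luminescence from CellTiter-Glo served as the viability signal, referenced to DMSO-treated (100%) and cell-free medium (0%) controls. Treatment lasted 48 hours at 37C with 500 cells per well.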

[4] = Quantitative High-Throughput drug screen in 47 multiple myeloma cell lines against the NCATS MIPE library collection: INA6_PLB cell viability assay (AID 1918965; further: nearly all actives have a fitted effect of over 55% in size)
Procedure, shortened: (§3)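 Luminescent ATP measurement with CellTiter-Glo gives viability, scaled between DMSO-only wells (100%) and media-only wells (0%). Cells, 500 per well, faced library compounds for 48 hours at 37C.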

[5] = Quantitative High-Throughput drug screen in 47 multiple myeloma cell lines against the NCATS MIPE library collection: JJN3_DSMZ cell viability assay (AID 1918966; further: nearly all actives have a fitted effect of over 50% in size)
Procedure, shortened: as §2

[6] = Quantitative High-Throughput drug screen in 47 multiple myeloma cell lines against the NCATS MIPE library collection: H1112_PLB cell viability assay (AID 1918967; further: nearly all actives have a fitted effect of over 30% in size)
Procedure, shortened: as §2

[7] = Quantitative High-Throughput drug screen in 47 multiple myeloma cell lines against the NCATS MIPE library collection: Karpas25_ECACC cell viability assay (AID 1918968; further: nearly all actives have a fitted effect of over 35% in size)
Procedure, shortened: as §2

[8] = Quantitative High-Throughput drug screen in 47 multiple myeloma cell lines against the NCATS MIPE library collection: KMS27_JCRB cell viability assay (AID 1918970); further: nearly all actives have a fitted effect of over 30% in size
Procedure, shortened: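 CellTiter-Glo luminescence after 48 h drug exposure at 37 °C; 500 cells/well, 1536-well format, pin-tool compound addition; DMSO = 100%, media-only = 0% viability.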

[9] = Quantitative High-Throughput drug screen in 47 multiple myeloma cell lines against the NCATS MIPE library collection: KMS12BM_JCRB cell viability assay (AID 1918971); further: nearly all actives have a fitted effect of over 35% in size
Procedure, shortened: (§4)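 Steps: seed 500 cells per well; pin-transfer MIPE 4.0 library; incubate 48 h at 37C, 5% CO2, humidified; add CellTiter-Glo, 5 min room temperature; read luminescence.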

[10] = Quantitative High-Throughput drug screen in 47 multiple myeloma cell lines against the NCATS MIPE library collection: KMS12PE_JCRB cell viability assay (AID 1918972); further: nearly all actives have a fitted effect of over 30% in size
Procedure, shortened: as §3

[11] = Quantitative High-Throughput drug screen in 47 multiple myeloma cell lines against the NCATS MIPE library collection: KMS20_JCRB cell viability assay (AID 1918973); further: nearly all actives have a fitted effect of over 45% in size
Procedure, shortened: as §2

[12] = Quantitative High-Throughput drug screen in 47 multiple myeloma cell lines against the NCATS MIPE library collection: KMS26_JCRB cell viability assay (AID 1918975); further: nearly all actives have a fitted effect of over 45% in size
Procedure, shortened: as §4

[13] = Quantitative High-Throughput drug screen in 47 multiple myeloma cell lines against the NCATS MIPE library collection: MMM1_PLB cell viability assay (AID 1918976); further: nearly all actives have a fitted effect of over 35% in size
Procedure, shortened: (§5)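 qHTS format: cells plated (500/well), pin-dosed with MIPE 4.0 compounds, kept 48 h at 37 °C. Readout was CellTiter-Glo luminescence, median RLU.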

[14] = Quantitative High-Throughput drug screen in 47 multiple myeloma cell lines against the NCATS MIPE library collection: MOLP8_DSMZ cell viability assay (AID 1918977); further: nearly all actives have a fitted effect of over 45% in size
Procedure, shortened: as §5

[15] = Quantitative High-Throughput drug screen in 47 multiple myeloma cell lines against the NCATS MIPE library collection: NCIH929_DSMZ cell viability assay (AID 1918978); further: nearly all actives have a fitted effect of over 35% in size
Procedure, shortened: as §5

[16] = Quantitative High-Throughput drug screen in 47 multiple myeloma cell lines against the NCATS MIPE library collection: OCIMY1_PLB cell viability assay (AID 1918979); further: nearly all actives have a fitted effect of over 35% in size
Procedure, shortened: as §5

[17] = Quantitative High-Throughput drug screen in 47 multiple myeloma cell lines against the NCATS MIPE library collection: MM1S_ATCC cell viability assay (AID 1918980); further: nearly all actives have a fitted effect of over 45% in size
Procedure, shortened: as §5

[18] = Quantitative High-Throughput drug screen in 47 multiple myeloma cell lines against the NCATS MIPE library collection: MM1R_ATCC cell viability assay (AID 1918981); further: nearly all actives have a fitted effect of over 35% in size
Procedure, shortened: as §5

[19] = Quantitative High-Throughput drug screen in 47 multiple myeloma cell lines against the NCATS MIPE library collection: LP1_DSMZ cell viability assay (AID 1918982); further: nearly all actives have a fitted effect of over 35% in size
Procedure, shortened: as §5

[20] = Quantitative High-Throughput drug screen in 47 multiple myeloma cell lines against the NCATS MIPE library collection: KMS21BM_JCRB cell viability assay (AID 1918974); conditions: ATP luminescence, 48 h; viability: at 45.8 µM (top of the series) unless noted
Procedure, shortened: as §2
Potency means the concentration at half of the fitted maximal effect.

| SMILES | Potency [1] | Potency [2] | Potency [3] | Potency [4] | Potency [5] | Potency [6] | Potency [7] | Potency [8] | Potency [9] | Potency [10] | Potency [11] | Potency [12] | Potency [13] | Potency [14] | Potency [15] | Potency [16] | Potency [17] | Potency [18] | Potency [19] | Potency [20] |
| --- | --- | --- | --- | --- | --- | --- | --- | --- | --- | --- | --- | --- | --- | --- | --- | --- | --- | --- | --- | --- |
| CC[C@@]1(O)C(=O)OCc2c1cc1n(c2=O)Cc2cc3c(CN(C)C)c(O)ccc3nc2-1 | 1660 nM (active) | 5260 nM (active) | 743 nM (active) | 29.6 nM (active) | 5900 nM (active) | 418 nM (active) | 662 nM (active) | 83.3 nM (active) | 1870 nM (active) | 2640 nM (active) | 235 nM (active) | 20900 nM (active) | 18700 nM (active) | 1320 nM (active) | 743 nM (active) | 13200 nM (active) | 166 nM (active) | 166 nM (active) | 13200 nM (active) | – |
| CC1(CN2CCC(n3c(=O)[nH]c4ccccc43)CC2)OCc2ccccc2-n2cccc21 (stereo not given) | inactive | inactive | – | 14800 nM (active) | – | – | 13200 nM (active) | – | 16600 nM (active) | inactive | – | 5900 nM (active) | 5900 nM (active) | – | – | inactive | 7430 nM (active) | 2640 nM (active) | – | – |
| O=C1c2c(O)ccc(O)c2C(=O)c2c(NCCNCCO)ccc(NCCNCCO)c21 | 833 nM (active) | 1870 nM (active) | 1660 nM (active) | 52.6 nM (active) | 4180 nM (active) | 332 nM (active) | 296 nM (active) | 590 nM (active) | 1050 nM (active) | 2960 nM (active) | 132 nM (active) | 2350 nM (active) | 1480 nM (active) | 1320 nM (active) | 526 nM (active) | 13200 nM (active) | 46.9 nM (active) | 105 nM (active) | 5900 nM (active) | 1480 nM (active) |
| CC(=O)OCC(CCn1cnc2cnc(N)nc21)COC(C)=O | inactive | inactive | inactive | inactive | – | inactive | inactive | – | inactive | inactive | inactive | inactive | – | inactive | inactive | inactive | – | inactive | inactive | – |
| NC(=O)NO | 2960 nM (active) | 187 nM (active) | 1660 nM (active) | 166 nM (active) | 2350 nM (active) | – | 166 nM (active) | 743 nM (active) | 1480 nM (active) | 833 nM (active) | 93.5 nM (active) | 1180 nM (active) | 2090 nM (active) | 3320 nM (active) | 743 nM (active) | 662 nM (active) | 935 nM (active) | 1180 nM (active) | 2640 nM (active) | – |
| O=C(Nc1ccc([N+](=O)[O-])cc1Cl)c1cc(Cl)ccc1O | 1320 nM (active) | 590 nM (active) | 1050 nM (active) | 935 nM (active) | 1870 nM (active) | 1320 nM (active) | 332 nM (active) | 935 nM (active) | 1480 nM (active) | 469 nM (active) | 590 nM (active) | 1870 nM (active) | 743 nM (active) | 1660 nM (active) | 1050 nM (active) | 2960 nM (active) | 1180 nM (active) | 1660 nM (active) | 743 nM (active) | 1050 nM (active) |
| CCc1cccc2c3c([nH]c12)C(CC)(CC(=O)O)OCC3 (stereo not given) | inactive | inactive | – | inactive | – | inactive | – | inactive | – | inactive | – | inactive | 4180 nM (active) | – | inactive | inactive | inactive | – | inactive | – |
| CCC1(c2ccccc2)C(=O)NCNC1=O | 5260 nM (active) | 4690 nM (active) | – | 3320 nM (active) | – | – | 1660 nM (active) | – | – | – | – | inactive | – | inactive | 1320 nM (active) | inactive | 1050 nM (active) | inactive | inactive | – |
| Cc1cc(C(C)(C)C)c(O)c(C)c1CC1=NCCN1 | inactive | inactive | – | – | – | inactive | inactive | – | inactive | inactive | – | – | – | inactive | inactive | inactive | – | inactive | inactive | – |
| Clc1ccccc1C(c1ccccc1)(c1ccccc1)n1ccnc1 | inactive | 18700 nM (active) | 74.3 nM (active) | 16600 nM (active) | – | – | 18700 nM (active) | – | 16600 nM (active) | 7430 nM (active) | – | – | 23500 nM (active) | – | – | inactive | – | – | – | – |
| Cn1c(=O)c2c(ncn2C)n(C)c1=O | inactive | inactive | – | inactive | inactive | inactive | – | – | inactive | inactive | – | – | – | – | inactive | inactive | inactive | inactive | inactive | – |
| CC(C)NCC(O)COc1ccc(CCOCC2CC2)cc1 (stereo not given) | inactive | inactive | inactive | inactive | – | inactive | inactive | inactive | – | inactive | – | inactive | – | – | inactive | inactive | 16600 nM (active) | inactive | inactive | – |
| COc1nc(C)nc(Cl)c1NC1=NCCN1 | inactive | inactive | inactive | – | – | – | 9350 nM (active) | inactive | inactive | inactive | 9350 nM (active) | inactive | – | – | 10500 nM (active) | – | 26400 nM (active) | inactive | inactive | – |
